# Source: PubChem BioAssay
# Compounds with a hit are over-represented: about 5.7% of the library has one in this group of screens.
# DAX1 inh-1: DAX1 (NR0B1) inhibitors on StAR promoter, primary screen, cell-based, luminescence, SF-1 (NR5A1), full-length DAX-1; HEK293T StAR-luciferase reporter, SF-1/DAX-1 repression relief; hit rate 1.1% among 370,000; inhibition, % at 6.8 µM;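 active = inhibition above the mean over all tested compounds plus 3 SD, cut at about 3.6% in these data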;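 also: 0% = DAX-1 cells with DMSO and 100% = cells lacking DAX-1 with DMSO; higher inhibition means more luminescence from relief of DAX-1 repression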
# hcDAF-12 act: H. contortus DAF-12 nuclear receptor activators, primary screen, cell-based, luminescence, HEK293, lit1-tk-luc reporter; HEK293 hcDAF-12 lit1-tk-luc reporter; 0% DMSO, 100% Δ7-dafachronic acid; hit rate 1.4% among 370,000; activation, % at 6.8 µM; AID 652067, 2013;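 active = activation above the mean of all tested compounds plus 3 SD, cut at about 5.5% in these data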;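 also: 100% = response to 3 µM Δ7-dafachronic acid high control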
# hgDAF-12 ag: H. glycines DAF-12 receptor agonists, primary screen, cell-based, luminescence, HEK293, GAL4 fusion, UAS-luciferase; HEK293 GAL4-hgDAF12 UAS-luciferase reporter, agonist luminescence; normalized to butyrate control; activation, % at 6.8 µM; hit rate 1.8% among 370,000; Nuclear hormone receptor DAF-12 (Heterodera glycines), GAL4 fusion;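 active = activation above a cutoff set at the mean of all screened compounds plus 3 SD, cut at about 10% in these data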;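 also: 0% = DMSO wells and 100% = sodium butyrate wells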
# DAX1 inh-2: DAX1 (NR0B1) inhibitors, primary screen, cell-based, HEK293, Gal4-DAX1, luciferase luminescence; inhibition, % at 6.75 µM; hit rate 0.99% among 340,000; HEK293 Gal4-DAX1 luciferase reporter; Nuclear receptor subfamily 0 group B member 1 (Homo sapiens), P51843;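 active = inhibition above the mean over all tested compounds plus 3 SD, cut at about 4.2% in these data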;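 also: 0% = DAX1-transfected cells with DMSO and 100% = empty-vector control cells with DMSO; inhibition shows as a rise in luminescence from relieved DAX1 repression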
# Target sequence (P51843 207-470 limits assumed): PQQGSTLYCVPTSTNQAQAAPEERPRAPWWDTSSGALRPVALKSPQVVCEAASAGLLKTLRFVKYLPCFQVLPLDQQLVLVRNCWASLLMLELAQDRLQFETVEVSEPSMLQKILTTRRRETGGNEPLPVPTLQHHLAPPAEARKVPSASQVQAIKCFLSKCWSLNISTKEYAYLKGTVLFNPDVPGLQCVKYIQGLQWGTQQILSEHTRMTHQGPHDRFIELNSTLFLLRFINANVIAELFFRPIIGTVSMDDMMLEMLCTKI
# AHR act: AHR activators, primary screen, cell-based, luminescence, luciferase reporter, human; AHR-responsive luciferase reporter cells; hit rate 2.5% among 320,000; activation, % at 5 µM; Aryl hydrocarbon receptor (Homo sapiens), P35869; AID 2796, 2010; in the data active = activation above about 47%;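 also: 0% = vehicle wells and 100% = reference agonist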
# ssDAF12 agonist: S. stercoralis DAF-12 nuclear receptor activators, primary screen, cell-based, luminescence, HEK293, GRIP1 co-expression, lit1-tk-luc | HEK293 ssDAF-12/GRIP1 lit1-tk-luc reporter; % of 3 µM dafachronic acid response | activation, % at 6.8 µM | hit rate 1% among 370,000;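 active = activation above the mean over all tested compounds plus 3 SD, cut at about 0.9% in these data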;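 also: 0% = DMSO-only wells and 100% = 3 µM delta7-dafachronic acid wells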
# Numbers without * were called inactive; · = not tested or not shown; ! = a repeat was not active.
SMILES,DAX1 inh-1,hcDAF-12 act,hgDAF-12 ag,DAX1 inh-2,AHR act,ssDAF12 agonist
CC(C)NC(=O)COc1cccc2ccccc12,-0.3,-0.5,-1.7,1.9,7.7,-1.8
CN(Cc1nc(Cc2ccccc2F)no1)[C@@H]1CS(=O)(=O)C[C@H]1O,-0.1,0.0,-2.1,0.5,1.2,-1.4
Cc1ccc(C(=O)/C=C/c2cn(CN3CCN(C)CC3)c3ccccc23)cc1,1.5,0.6,12.7*,0.3,31.5,-0.1
O=c1c2ccccc2nnn1COc1cccc2ccccc12,1.4,0.0,9.8,1.6,14.8,1.1*
Cc1cc(Cl)ccc1-c1cc2nc(NCCCN(C)C)n(C)c(=O)c2s1,-0.2,-2.4,-0.1,·,·,-0.9
OC[C@H]1O[C@H](OCCc2ccc(O)cc2)[C@H](O)[C@@H](O)[C@@H]1O,-0.2,-0.2,0.5,-1.1,-1.4,-1.5
Cc1nn(-c2ccccc2)c(Cl)c1/C=N/NC(=O)c1ccco1,1.9,1.2,11.7*,2.0,2.6,-1.2
CCc1cccc(C)c1NC(=O)CSc1n[nH]c(N)n1,4.2*,0.9,1.9,0.1,-0.5,-0.7
Cc1ccc(N=C2NC(=O)/C(=C\c3ccco3)S2)cc1,-0.5,-0.1,8.6,0.6,19.6,-0.9
COc1cccc(NC(=O)COC(=O)c2c(F)cccc2Cl)c1,0.6,1.2,6.1,4.4*,-1.1,-0.5
COC(=O)c1cc(=O)c2c([N+](=O)[O-])ccc(OC)c2o1,0.2,-2.4,-1.3,4.6*,-2.4,-1.0
CCCNC(=O)C1CC(=O)N(c2ccc(OCc3ccc(F)cc3)cc2)C1 (configuration not stated),2.9,5.9*,12.9*,0.8,2.2,0.1
CNC(=O)c1c(NC(=O)CCS(=O)(=O)c2ccccc2)sc(C)c1C,-1.1,-0.6,1.0,-1.5,0.6,-0.6
C/C(=N\NC(=S)NCC(C)(C)C)c1cc(F)cc(F)c1O,0.3,-0.1,1.2,4.7*,1.5,0.3
CCOC(=O)c1cc(NC(=O)c2ccc(C)cc2)c(=O)oc1C(F)(F)F,0.3,0.5,5.9,-1.3,-5.2,-0.3
CC(=O)N(C(C)=O)n1c(/C=C/c2ccc([N+](=O)[O-])cc2)nc2ccccc2c1=O,-0.1,-1.0,1.3,1.5,2.7,-0.7
CCOC(=O)NC(=O)CSc1nc2ccc(OCC)cc2[nH]1,-0.4,-0.6,-2.6,-0.3,13.9,-0.6
O=C(c1[nH]c(C(F)(F)F)nc1-c1ccccc1)N1CCN(Cc2c(F)cccc2Cl)CC1,0.3,-0.3,-1.4,·,·,-0.8
COc1ccccc1-c1cc(C(=O)N2CCCC2)no1,2.5,6.5*,9.2,2.8,-2.6,0.4
Cc1cccc(N2C(=O)CC(SC(=Nc3ccccc3)Nc3ccccc3)C2=O)c1 (configuration not stated),0.2,1.3,-0.6,0.8,5.4,-1.1
O=C1c2ccccc2C(=O)N1OCc1ccccc1,-0.2,0.5,-0.1,-1.3,90.2*,-1.2
C#CCOc1nc(Nc2cccc([N+](=O)[O-])c2)nc(OCC#C)n1,-0.4,-1.1,-3.2,-0.5,52.3*,-1.7
CC(=O)NCCC1CCN(C(=O)C2CCC(=O)N(C3CCCC3)C2)CC1 (configuration not stated),-0.4,-0.1,-1.5,0.4,0.5,1.6*
O=C(Nc1ccccc1)c1csc(-c2ccccc2)n1,0.6,-0.2,5.2,0.1,68.4*,-1.0
O=C(NC1=NCCS1)c1ccccc1Cl,0.7,-1.4,2.0,-0.7,-1.1,-1.5
SMILES,DAX1 inh-1,hcDAF-12 act,hgDAF-12 ag,DAX1 inh-2,AHR act,ssDAF12 agonist
Cc1ccc(S(=O)(=O)Nc2cccc(-c3ccc(N4CCCCCC4)nn3)c2)cc1C,2.9,1.9,5.4,0.6,5.2,-1.2
O=C(O)C(F)(F)S(=O)(=O)O,0.5,-1.6,1.1,0.9,1.4,-1.5
CCN(CC)CCNC(=O)c1cc2c(=O)n(C)c3ccccc3c2n1C,4.2*,-1.5,3.7,2.8,9.8,-0.4
Cc1cc(/C=C2/C(=O)N(C)C(=S)N2C)ccc1N1CCCC1,0.5,4.0,1.6,-0.1,62.8*,0.3
COc1cc(C(=O)Nc2cc(S(=O)(=O)N3CCOCC3)ccc2N2CCN(C)CC2)cc(OC)c1OC,2.5,0.0,0.4,0.5,·,-0.9
CC1CC(C)(C)NC(=S)N1CC(=O)NCc1ccccc1Cl (configuration not stated),-0.4,-0.2,1.2,0.6,9.9,-0.9
O=C(O)c1cc2c(cn1)[nH]c1ccccc12,0.3,6.3*,0.8,1.9,24.1,-0.3
O=C(/C=C/c1ccccc1)Nc1ccc(Br)cn1,-1.5,1.4,13.0*,2.2,1.0,0.6
Clc1ccc2nc(SCc3nnc(-c4ccccc4)o3)[nH]c2c1,-0.3,-1.1,-0.6,0.1,6.1,-1.1
c1ccc(-c2ccc(-c3ccncn3)cc2)cc1,1.8,-0.1,11.9*,2.9,17.2,0.5
CCN(Cc1ccccc1)C(=O)Cn1cnc2c1c(=O)n(C)c(=O)n2C,0.0,-0.2,-1.5,-0.1,-0.9,-1.3
N#C/C(=C\c1cccs1)C(=O)Nc1ccccn1,2.6,2.8,6.8,6.9*,-1.2,0.5
O=C(Cn1nnc2ccccc21)N/N=C\C=C\c1ccccc1,-0.3,-0.8,-0.5,-1.5,2.6,-0.8
COc1cc(C(=O)Nc2ccc3c(c2)ncn3C(C)(C)C)cc(OC)c1OC,0.0,-1.6,-2.5,-0.5,·,-0.6
Cc1ccc(-c2ccnc3c(Cl)c(C)nn23)cc1,0.5,0.9,-1.1,0.7,13.0,-1.1
COc1ccc(C2CC(c3ccc(Cl)cc3)=NN2c2ccc(S(N)(=O)=O)cc2)cc1 (configuration not stated),-1.4,-0.2,0.9,-0.4,·,-0.8
Cc1cc(=O)c2ccccc2n1Cc1ccccc1,-1.9,-2.7,-4.9,-0.8,57.4*,-2.2
COc1ccc(NC(=O)c2onc(C)c2Cl)cc1,1.5,4.8,8.2,0.9,34.5,0.9*
O=C(Cn1cnc2ccccc2c1=O)c1ccc2ccccc2c1,1.2,1.2,10.1,1.7,-1.3,-0.4
CC12CCC(c3c(CO)nn(-c4ccccc4)c31)C2(C)C (configuration not stated),-0.8,-2.0,-0.4,-0.7,-3.0,-1.4
CC(=O)c1cccc(NC(=O)NC2CCCc3ccccc32)c1 (configuration not stated),0.7,-1.7,-1.7,-0.1,3.4,-1.4
O=C(/C=C/c1ccc(F)cc1)NC(=S)NNC(=O)[C@H]1C[C@@H]1c1ccccc1,3.6*,0.4,5.5,0.3,2.8,-0.4
